SMILES strings stand for the structures. Records with an inconclusive call do not appear. Entries that show only a call come without a potency. Calls of active or inactive are those of the source. Unless noted, calls come from the whole dose curve; as a rule, active = well fitted cell-killing curve with a large enough effect in the repeat runs; inconclusive = weak or mixed curves, or effect the other way; inactive = no such curve, though single readings can be large or run the other way.

Chain of Vitamin D3 receptor (Homo sapiens) (P11473 whole entry, looked up): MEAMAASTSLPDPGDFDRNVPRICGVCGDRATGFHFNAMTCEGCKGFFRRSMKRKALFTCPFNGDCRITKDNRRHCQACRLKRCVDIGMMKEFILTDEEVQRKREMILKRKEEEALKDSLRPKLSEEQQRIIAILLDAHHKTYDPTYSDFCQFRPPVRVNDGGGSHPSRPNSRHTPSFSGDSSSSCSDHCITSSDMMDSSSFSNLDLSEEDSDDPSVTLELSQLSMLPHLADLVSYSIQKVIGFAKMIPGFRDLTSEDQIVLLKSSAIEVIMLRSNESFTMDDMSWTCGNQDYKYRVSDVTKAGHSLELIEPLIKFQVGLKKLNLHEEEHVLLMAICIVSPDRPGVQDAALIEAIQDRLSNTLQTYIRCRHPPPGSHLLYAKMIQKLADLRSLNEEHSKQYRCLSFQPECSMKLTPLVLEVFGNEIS

One assay concerns the target Vitamin D3 receptor (Homo sapiens) (UniProt P11473). Put plainly: qHTS assay to identify small molecule agonists of the vitamin D receptor (VDR) signaling pathway (AID 743222; calls by dose curve). Conditions: HEK293T VDR-UAS-bla, beta-lactamase FRET ratio, 16 h; series mostly up to 63.5 µM. A digest of the protocol: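 Following 4 h attachment at 37C, VDR-bla cells (2,000 per well) received DMSO-dissolved compounds or controls. After 16 h incubation, LiveBLAzer B/G FRET substrate was added and fluorescence read 2 h later at room temperature.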
A general note: In qHTS, concentration-response curves come from the screen itself.
Regarding `O=[N+]([O-])c1cccc(S(=O)(=O)NCCNS(=O)(=O)c2cccc([N+](=O)[O-])c2)c1`, the outcome was inactive.

With `CCCCC(CC)COC(=O)COc1ccc(Cl)cc1C` (stereo not drawn), the outcome was inactive.

With `O=C1NCCN1`, the result was inactive.

Turning to `C=CC(C)(O)CCCC(C)CCCC(C)CCCC(C)C` (stereo not drawn), the outcome was inactive.

Turning to `COc1cc2c(N3CCN(C(=O)Nc4ccc(OC(C)C)cc4)CC3)ncnc2cc1OCCCN1CCCCC1`, the result was inactive.

For the compound `OC(CCCN1CCCCC1)(c1ccccc1)c1ccccc1`, the result was inactive.

`Nc1c(I)cc(I)c(C(=O)N(CCC(=O)O)c2ccccc2)c1I`: the outcome was inactive.

For the compound `Nc1nccs1`, the result was inactive.

`O=C(O)c1snc(Cl)c1Cl`: the outcome was inactive.

In the case of `C/C(=N/NC(=O)c1ccncc1)C(=O)O`, the result was inactive.

In the case of `CCn1nc(C)c2c1C(=O)NCC(c1ccc(O)cc1)=N2`, the outcome was inactive.

As to `Cc1ccccc1N1C(=O)c2cc(S(N)(=O)=O)c(Cl)cc2NC1C` (stereo not drawn), the outcome was inactive.

Consider `O=S(=O)(c1ccccc1)c1ccc(Cl)cc1`, for which the outcome was inactive.

Consider `Nc1nc(Cl)nc2c1ncn2[C@@H]1O[C@H](CO)[C@@H](O)[C@@H]1F`, for which the result was inactive.

For the compound `CC(C)C(=O)O`, the result was inactive.

As to `CCOC(=O)C(C)Oc1ccc(Oc2nc3ccc(Cl)cc3o2)cc1` (stereo not drawn), the result was inactive.

Consider `Oc1cc(O)c(Cl)cc1Cl`, for which the outcome was inactive.

For the compound `C[C@@H]1C[C@H]2[C@@H]3CCC4=CC(=O)C=C[C@]4(C)[C@@]3(F)[C@@H](O)C[C@]2(C)[C@H]1C(=O)CO`, the outcome was inactive.

As for `O=S1OCCO1`, the result was inactive.

As to `CC(=O)Nc1ccccc1C`, the result was inactive.

Regarding `Nc1ccc(S(=O)(=O)O)c(N)c1`, the result was inactive.

With `C=CC(C)=CCC=C(C)C`, the result was inactive.

As to `CCC(C)=O`, the outcome was inactive.

For the compound `COC(=O)[C@@H]1CC2=CC(=O)CC[C@]2(C)[C@@]23O[C@@H]2C[C@@]2(C)[C@@H](CC[C@@]24CCC(=O)O4)[C@H]13`, the outcome was inactive.

As for `NC(=O)Nc1ccc(Cl)cc1`, the result was inactive.

For `CO[Si](C)(OC)OC`, the result was inactive.

In the case of `CCCCOC(=O)CCS`, the result was inactive.

On to `CCOc1cc(N)c(Cl)cc1C(=O)NCC1CN(Cc2ccc(F)cc2)CCO1` (stereo not drawn), for which the outcome was inactive.

In the case of `CN1CCCN=C1/C=C/c1cccs1`, the result was inactive.

With `CCCCCCCCCOC(C)=O`, the outcome was inactive.

On to `Cn1c(=O)c2c(ncn2CC(=O)O)n(C)c1=O`, for which the result was inactive.

In the case of `N#C[C@@H]1C[C@@H]2C[C@@H]2N1C(=O)[C@@H](N)C12CC3CC(CC(O)(C3)C1)C2`, the result was inactive.

In the case of `O=C(O)c1ccc(CO)o1`, the result was inactive.

With `CC1(C)C2=CCCC(C)(C)[C@]23CC[C@H]1C3`, the outcome was inactive.

Another assay shares this target. Kind of assay: qHTS assay to identify small molecule antagonists of the vitamin D receptor (VDR) signaling pathway (AID 743223; active = well fitted inhibition curve with a large enough effect in the signal ratio in the repeat runs, not every such curve was filed as active; the % refers to the signal ratio). The settings on record: VDR-UAS-bla HEK293T, beta-lactamase FRET ratio, 16 h; series mostly up to 61 µM. A digest of the protocol: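 Beta-lactamase reporter read-out: FRET substrate fluorescence after 2 h at room temperature, following 16 h exposure of VDR-bla cells to test compound plus 3 nM (final) 1alpha,25-dihydroxyvitamin D3 agonist at 37C.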
Consider `O=[N+]([O-])c1cccc(S(=O)(=O)NCCNS(=O)(=O)c2cccc([N+](=O)[O-])c2)c1`, for which the outcome was inactive.

As for `O=C1NCCN1`, the result was inactive.

Turning to `C=CC(C)(O)CCCC(C)CCCC(C)CCCC(C)C` (stereo not drawn), the result was inactive.

As to `Nc1c(I)cc(I)c(C(=O)N(CCC(=O)O)c2ccccc2)c1I`, the result was inactive.

`O=C(O)c1snc(Cl)c1Cl`: the result was inactive.

In the case of `O=S(=O)(c1ccccc1)c1ccc(Cl)cc1`, the outcome was inactive.

For the compound `CC(C)C(=O)O`, the outcome was inactive.

For the compound `Oc1cc(O)c(Cl)cc1Cl`, the outcome was inactive.

Take `C[C@@H]1C[C@H]2[C@@H]3CCC4=CC(=O)C=C[C@]4(C)[C@@]3(F)[C@@H](O)C[C@]2(C)[C@H]1C(=O)CO`: the result was inactive.

On to `O=S1OCCO1`, for which the result was inactive.

For `Nc1ccc(S(=O)(=O)O)c(N)c1`, the outcome was inactive.

For `C=CC(C)=CCC=C(C)C`, the outcome was inactive.

As for `CCC(C)=O`, the result was inactive.

With `COC(=O)[C@@H]1CC2=CC(=O)CC[C@]2(C)[C@@]23O[C@@H]2C[C@@]2(C)[C@@H](CC[C@@]24CCC(=O)O4)[C@H]13`, the result was inactive.

`CO[Si](C)(OC)OC`: the result was inactive.

Take `CCOc1cc(N)c(Cl)cc1C(=O)NCC1CN(Cc2ccc(F)cc2)CCO1` (stereo not drawn): the result was inactive.

As to `CN1CCCN=C1/C=C/c1cccs1`, the result was inactive.

Tested on in a further assay: not listed separately
Kind of assay: qHTS assay to identify small molecule agonists of the vitamin D receptor (VDR) signaling pathway - cell viability counter screen (AID 743224). Note: nearly all actives have a fitted effect of over 50% in size. Conditions: VDR-bla HEK293T viability, CellTiter-Glo luminescence, 16 h; series mostly up to 62.6 µM. A digest of the protocol: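 In parallel with the bla FRET readout, cytotoxicity toward VDR-bla cells after 16 h compound exposure was assessed by CellTiter-Glo, with luminescence recorded after a 30 min room-temperature incubation.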
Take `O=[N+]([O-])c1cccc(S(=O)(=O)NCCNS(=O)(=O)c2cccc([N+](=O)[O-])c2)c1`: the Potency entry was “inactive”.

In the case of `CCCCC(CC)COC(=O)COc1ccc(Cl)cc1C` (stereo not drawn), the Potency entry was “inactive”.

Regarding `CN1CCN(c2c(F)cc3c(=O)c(C(=O)O)cn4c3c2OCN4C)CC1`, the Potency result was “inactive”.

Regarding `O=C1NCCN1`, the Potency entry was “inactive”.

On to `C=CC(C)(O)CCCC(C)CCCC(C)CCCC(C)C` (stereo not drawn), for which the Potency result is “inactive”.

As to `COc1cc2c(N3CCN(C(=O)Nc4ccc(OC(C)C)cc4)CC3)ncnc2cc1OCCCN1CCCCC1`, the Potency result was “inactive”.

Take `OC(CCCN1CCCCC1)(c1ccccc1)c1ccccc1`: the Potency entry was “inactive”.

In the case of `Nc1c(I)cc(I)c(C(=O)N(CCC(=O)O)c2ccccc2)c1I`, the Potency result was “inactive”.

`Nc1nccs1`: the Potency entry is “inactive”.

`O=C(O)c1snc(Cl)c1Cl`: the Potency entry was “inactive”.

Regarding `CCC1(C)CC(=O)NC1=O` (stereo not drawn), the Potency entry was “inactive”.

Consider `C/C(=N/NC(=O)c1ccncc1)C(=O)O`, for which the Potency result is “inactive”.

With `CCn1nc(C)c2c1C(=O)NCC(c1ccc(O)cc1)=N2`, the Potency result was “inactive”.

For the compound `Cc1ccccc1N1C(=O)c2cc(S(N)(=O)=O)c(Cl)cc2NC1C` (stereo not drawn), the Potency entry was “inactive”.

Regarding `O=S(=O)(c1ccccc1)c1ccc(Cl)cc1`, the Potency result is “inactive”.

`Nc1nc(Cl)nc2c1ncn2[C@@H]1O[C@H](CO)[C@@H](O)[C@@H]1F`: the Potency entry is “inactive”.

On to `CC(C)C(=O)O`, for which the Potency result was “inactive”.

For `CCOC(=O)C(C)Oc1ccc(Oc2nc3ccc(Cl)cc3o2)cc1` (stereo not drawn), the Potency result is “inactive”.

Turning to `Oc1cc(O)c(Cl)cc1Cl`, the Potency result is “inactive”.

Take `C[C@@H]1C[C@H]2[C@@H]3CCC4=CC(=O)C=C[C@]4(C)[C@@]3(F)[C@@H](O)C[C@]2(C)[C@H]1C(=O)CO`: the Potency result was “inactive”.

Take `O=S1OCCO1`: the Potency result was “inactive”.

Take `Nc1ccc(S(=O)(=O)O)c(N)c1`: the Potency entry was “inactive”.

With `CCCCN(CCCC)CCCOC(=O)c1ccc(N)cc1`, the Potency result is “inactive”.

In the case of `C=CC(C)=CCC=C(C)C`, the Potency result is “inactive”.

With `CCC(C)=O`, the Potency entry is “inactive”.

Turning to `NC(=O)Nc1ccc(Cl)cc1`, the Potency result is “inactive”.

As for `Cc1ccc(S(=O)(=O)NC2CCCCC2)cc1`, the Potency entry is “inactive”.

Consider `CO[Si](C)(OC)OC`, for which the Potency entry was “inactive”.

In the case of `CCCCOC(=O)CCS`, the Potency entry is “inactive”.

For `CCOc1cc(N)c(Cl)cc1C(=O)NCC1CN(Cc2ccc(F)cc2)CCO1` (stereo not drawn), the Potency entry is “inactive”.

As for `CN1CCCN=C1/C=C/c1cccs1`, the Potency result was “inactive”.

As for `CCCCCCCCCOC(C)=O`, the Potency entry is “inactive”.

In the case of `Cn1c(=O)c2c(ncn2CC(=O)O)n(C)c1=O`, the Potency entry is “inactive”.

As to `N#C[C@@H]1C[C@@H]2C[C@@H]2N1C(=O)[C@@H](N)C12CC3CC(CC(O)(C3)C1)C2`, the Potency result was “inactive”.

For `O=C(O)c1ccc(CO)o1`, the Potency result is “inactive”.

Turning to `CN1Cc2cc(C(=O)N3CCC(C4CCNCC4)CC3)ccc2N[C@@H](CC(=O)O)C1=O`, the Potency entry is “inactive”.

Regarding `CC1(C)C2=CCCC(C)(C)[C@]23CC[C@H]1C3`, the Potency entry is “inactive”.
